Our source for the cytotoxicity values is PubChem BioAssay AID430 (Sanford-Burnham Center for Chemical Genomics, 2006).

The campaign covered roughly 63,000 compounds. About 1,100 (1.7%) were called active. The sample holds actives, similar compounds and a random draw of the others, so the mix is not that of the screen. Cut-off read from the data, not from the text of the source: active = cytotoxicity above about 50%; inactive = the rest. Results with a measured potency or affinity are listed apart.

The test is described as follows: HPDE-C7 pancreatic duct cell viability loss – fluorescence, HTS (AID 430).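 Note: cells exposed to compound for 48 hours before viability readout; 0% = vehicle and 100% = reference cytotoxic drug.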 The settings on record: HPDE-C7 pancreatic duct cells viability, at 10 µM, stronger effect = higher value.
In the case of `COc1ccc(C2C(C(C)=O)=C(C)N=c3s/c(=C/c4ccc5c(c4)OCO5)c(=O)n32)cc1` (stereo unspecified), the cytotoxicity is -4.1% (inactive).

With `Cc1cc(NC(=O)Cn2cc(C(F)(F)F)cc(Cl)c2=O)no1`, the cytotoxicity is 4.3% (inactive).

In the case of `O=C(O)C1C2C=CC(C2)C1C(=O)Nc1ccc(C(=O)N2CCCCC2)c(Cl)c1` (stereo unspecified), the cytotoxicity is -20.1% (inactive).

With `CCN(CC)CCCN(Cc1cc2cc3c(cc2[nH]c1=O)OCCO3)C(=O)Nc1ccc(F)cc1`, the cytotoxicity is 0.9% (inactive).

As to `O=C(O)CCc1ccc(-c2cccs2)n1CC1CCCO1` (stereo unspecified), the cytotoxicity was -6.9% (inactive).

On to `CN(C)C(=O)N1CCC(C(=O)NCc2ccc(F)cc2)CC1`, for which the cytotoxicity was -10.1% (inactive).

`Cn1c(NCC(O)c2ccccc2)nc2c1c(=O)n(Cc1ccc(Cl)c(Cl)c1)c(=O)n2C` (stereo unspecified): the cytotoxicity was 69% (active).

Regarding `Cc1nc(N2CCCC2)c2nnn(Cc3ccccc3Cl)c2n1`, the cytotoxicity is -10.9% (inactive).

On to `Cc1ccccc1Cn1c(=O)n(CCCC(=O)NCc2ccco2)c(=O)c2ccccc21`, for which the cytotoxicity is -24.1% (inactive).

As for `Brc1ccc2[nH]ncc2c1`, the cytotoxicity is -5.6% (inactive).

As to `C/C=C/COC(=O)c1[nH]c2c(c1C)C(=O)CC(c1ccc(N(C)C)cc1)C2` (stereo unspecified), the cytotoxicity was 11.6% (inactive).

In the case of `CCCC(=O)NC(c1ccco1)c1cc(Cl)c2cccnc2c1O` (stereo unspecified), the cytotoxicity is 59.7% (active).

`Cc1cc(NC(=O)COC(=O)c2cccc(S(=O)(=O)N3CCOCC3)c2)no1`: the cytotoxicity is -14.7% (inactive).

Consider `CSc1nc(N)nc(SCC(=O)C23CC4CC(CC(C4)C2)C3)c1C#N`, for which the cytotoxicity is 74% (active).

For `CC(C)CCNc1nc2c(c(=O)n(Cc3cccc(F)c3)c(=O)n2C)n1C`, the cytotoxicity is 35.2% (inactive).

Consider `Cc1ccc(NC(=O)N2CCC(C(=O)NCCC3=CCCCC3)CC2)cc1`, for which the cytotoxicity was -6.2% (inactive).

In the case of `Cc1occc1C(=O)NCc1ccc2c(c1)OCO2`, the cytotoxicity was 42.9% (inactive).

Take `Nc1c(C(=O)NCC2CCCO2)c2nc3ccccc3nc2n1-c1ccccc1` (stereo unspecified): the cytotoxicity is 11.1% (inactive).

Consider `CC1CC(C)CN(C(=O)C(NS(=O)(=O)c2ccc3c(c2)oc(=O)n3C)C(C)C)C1` (stereo unspecified), for which the cytotoxicity is 9.9% (inactive).

As for `CCOC(=O)c1[nH]c2ccc(F)cc2c1NC(=O)CN1CCc2cc(OC)c(OC)cc2C1`, the cytotoxicity was -3.8% (inactive).

On to `CCn1c(SC/C=C/c2ccccc2)nnc1-c1cnccn1`, for which the cytotoxicity is -18.9% (inactive).

`COc1ccc(-c2nnnn2CCc2ccccc2)cc1`: the cytotoxicity was -7.2% (inactive).

Regarding `COc1cccc(-n2nnnc2SCC(=O)c2cc(OC)ccc2OC)c1`, the cytotoxicity was -12.2% (inactive).

Turning to `COc1ccc(C2=NOC(C(=O)NCC(C)C)C2)cc1` (stereo unspecified), the cytotoxicity was -14.9% (inactive).

Take `COc1ccc(CCNC(=O)COc2nsnc2N2CCOCC2)cc1OC`: the cytotoxicity is -12.4% (inactive).

As for `COc1ccc(CNC(=O)C2CCCN(S(=O)(=O)c3cnc[nH]3)C2)cc1` (stereo unspecified), the cytotoxicity is -4.6% (inactive).
